# Data as given in ChEMBL document CHEMBL4513155, “CO-ADD screening of University of Sydney (Australia) compounds” (2021).
# Measured potencies and affinities stand elsewhere.
# How the values were obtained:
# Staphylococcus aureus = conditions: Concentration 32 ug.mL-1; ASSAY_TEST Inhibition of Bacterial Growth; detection method Absorption (OD600); MEDIA CAMHB; plate type 384well; NBS; CORNING #3640; time 18 hr
# Escherichia coli = conditions: Concentration 32 ug.mL-1; ASSAY_TEST Inhibition of Bacterial Growth; detection method Absorption (OD600); MEDIA CAMHB; plate type 384well; NBS; CORNING #3640; time 18 hr
Structure (SMILES),Inhibition (Staphylococcus aureus) [%],Inhibition (Escherichia coli) [%]
COC(COc1cncc2nnc(-c3ccc(C#N)cc3)n12)c1ccc(F)c(F)c1 (centres undefined),-4.85,2.52
Fc1ccc(CCOc2cncc3nnc(-c4ccc(C(F)(F)F)nc4)n23)cc1F,6.53,1.6
Fc1ccc(CCOc2cncc3nnc(-c4ccc(Cl)cc4)n23)cc1F,-7.02,-0.47
CCN1C(=O)c2cccc3c(-c4cn(CCN5CCCNCCN(CCn6cc([C@]7(O)CC[C@H]8[C@@H]9CCc%10cc(O)ccc%10[C@H]9CC[C@@]87C)nn6)CCCNCC5)nn4)ccc(c23)C1=O.OCCN1CCN(CCCN2c3ccccc3Sc3ccc(Cl)cc32)CC1.[O-][Cl+3]([O-])([O-])[O-].[O-][Cl+3]([O-])([O-])[O-].[Zn+2],38.05,0.56
CN(C)C(COc1cncc2nnc(-c3ccc(C#N)cc3)n12)c1ccc(F)c(F)c1 (centres undefined),-0.93,3.93
O.O=C1c2cccc3c(-n4cc(CN5CCCNCCN(Cc6cn(-c7ccc8c9c(cccc79)C(=O)N(CCCO)C8=O)nn6)CCCNCC5)nn4)ccc(c23)C(=O)N1CCCO.[Cl-].[Cl-].[Zn+2],7.81,6.15
N#Cc1ccc(-c2nnc3cncc(OCC(O)c4ccc(F)c(F)c4)n23)cc1 (centres undefined),-3.19,2.25
